Measured values as given in the supplement of paper PMC7393113.
Counter-ions that a name gives are not always drawn. ± gives the standard deviation of the averaged measurements.

Test system: iBMDM (immortalised mouse bone-marrow-derived macrophages), LPS-stimulated
Experiment: mitochondrial superoxide (MitoSOX fluorescence) fold increase over unstimulated control; higher = more LPS-induced mitochondrial ROS (less inhibition)
Details: inhibitor concentration: 500 nM, LPS: 100 ng/ml
Method in brief: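 Immortalised mouse bone-marrow-derived macrophages in black 96-well plates were kept in phenol-red-free 1% FCS/DMEM for 20 h, pretreated 30 min with kinase inhibitors (500 nM), loaded with 1 μM MitoSox for 10 min and then given LPS (100 ng/ml). Fluorescence at excitation/emission 510/580 nm was read on a ClarioStar plate reader every 60 min for 4 h, with wells in triplicate. Mitochondrial superoxide is given as fold induction over untreated macrophages, averaged across replicates.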

Row | SMILES | mitochondrial superoxide (time after LPS: 1 h) | mitochondrial superoxide (time after LPS: 2 h) | mitochondrial superoxide (time after LPS: 4 h)
1 | COc1cc(Nc2c(C#N)cnc3cc(OCCCN4CCN(C)CC4)c(OC)cc23)c(Cl)cc1Cl [Bosutinib (SKI-606)] | 1.58 ± 0.017 | 1.66 ± 0.056 | 1.81 ± 0.04
2 | CN(C)C1CCN(C(=O)c2ccc(NC(=O)Nc3ccc(-c4nc(N5CCOCC5)nc(N5CCOCC5)n4)cc3)cc2)CC1 | 1.1 ± 0.061 | 1.29 ± 0.014 | 1.58 ± 0.095
3 | Cc1cc(Nc2cc(N3CCN(C)CC3)nc(Sc3ccc(NC(=O)C4CC4)cc3)n2)n[nH]1 [VX-680 (Tozasertib, MK-0457)] | 1.55 ± 0.069 | 1.64 ± 0.051 | 1.73 ± 0.033
4 | CCn1cc(-c2ccnc3[nH]c(-c4cccc(CN(C)C)c4)cc23)c(-c2ccc(NC(=O)N(C)C)cc2)n1 | 1.27 ± 0.026 | 1.45 ± 0.047 | 1.71 ± 0.16
5 | Cc1nc(NC(=O)N2CCC[C@H]2C(N)=O)sc1-c1ccnc(C(C)(C)C(F)(F)F)c1 | 1.3 ± 0.032 | 1.46 ± 0.052 | 1.7 ± 0.057
6 | C[C@@H]1CN(CC(=O)Nc2ccc3c(c2)Cc2cccc(-c4cc(=O)cc(N5CCOCC5)o4)c2S3)C[C@H](C)O1 | 1.2 ± 0.07 | 1.31 ± 0.059 | 1.44 ± 0.015
7 | O=c1ncn2nc(Sc3ccc(F)cc3F)ccc2c1-c1c(Cl)cccc1Cl | 1.16 ± 0.045 | 1.21 ± 0.014 | 1.28 ± 0.037
8 | CCc1cc2c(cc1N1CCC(N3CCOCC3)CC1)C(C)(C)c1[nH]c3cc(C#N)ccc3c1C2=O | 1.26 ± 0.097 | 1.4 ± 0.066 | 1.64 ± 0.12
9 | Cc1cc(Nc2cc(CN3CCOCC3)c3nc(C)c(Cc4ccc(Cl)cc4F)n3n2)n[nH]1 | 1.16 ± 0.062 | 1.23 ± 0.048 | 1.38 ± 0.035
10 | CN(C)C/C=C/C(=O)Nc1cc2c(Nc3ccc(F)c(Cl)c3)ncnc2cc1O[C@H]1CCOC1 [Afatinib (BIBW2992)] | 1.54 ± 0.068 | 1.6 ± 0.047 | 1.77 ± 0.11
11 | COc1cc(OC)c(/C=C/S(=O)(=O)Cc2ccc(OC)c(NCC(=O)O)c2)c(OC)c1 | 1.071 ± 0.0096 | 1.15 ± 0.084 | 1.23 ± 0.086
12 | C=CC(=O)Nc1cccc(Oc2nc(Nc3ccc(N4CCN(C)CC4)cc3)ncc2Cl)c1 | 1.54 ± 0.047 | 1.71 ± 0.056 | 1.8 ± 0.14
13 | C=CCc1ccc(O)c(-c2ccc(O)c(CC=C)c2)c1 [Honokiol] | 1.24 ± 0.031 | 1.31 ± 0.1 | 1.39 ± 0.096
14 | O=c1cc(N2CCOCC2)oc2c1ccc1ccccc12 | 1.13 ± 0.049 | 1.11 ± 0.062 | 1.17 ± 0.062
15 | COc1cc2c(Oc3ccc(NC(=O)C4(C(=O)Nc5ccc(F)cc5)CC4)cc3F)ccnc2cc1OCCCN1CCOCC1 | 1.25 ± 0.022 | 1.35 ± 0.034 | 1.48 ± 0.03
16 | Cc1cnc(Nc2ccc(N3CCN(C)CC3)cc2)nc1Nc1cccc(S(=O)(=O)NC(C)(C)C)c1 | 1.36 ± 0.025 | 1.51 ± 0.04 | 1.65 ± 0.027
17 | C[S+]([O-])c1ccc(-c2nc(-c3ccc(F)cc3)c(-c3ccncc3)[nH]2)cc1 (stereo not given) | 1.39 ± 0.14 | 1.5 ± 0.16 | 1.6 ± 0.18
18 | COc1cc2ncnc(Nc3ccc(Cl)cc3F)c2cc1OC | 1.12 ± 0.029 | 1.24 ± 0.037 | 1.271 ± 0.0046
19 | CC[C@H](Nc1ncnc2[nH]cnc12)c1nc2cccc(F)c2c(=O)n1-c1ccccc1 [CAL-101 (Idelalisib, GS-1101)] | 1.34 ± 0.019 | 1.4 ± 0.06 | 1.48 ± 0.11
20 | CCOc1cc2ncc(C#N)c(Nc3ccc(OCc4ccccn4)c(Cl)c3)c2cc1NC(=O)/C=C/CN(C)C [Neratinib (HKI-272)] | 1.06 ± 0.1 | 1.19 ± 0.14 | 1.27 ± 0.092
21 | Cc1cc2c(F)c(Oc3ncnn4cc(OC[C@@H](C)O)c(C)c34)ccc2[nH]1 | 1.337 ± 0.0099 | 1.44 ± 0.11 | 1.53 ± 0.14
22 | CCCCOc1c(C(=O)c2c(F)cc(C)cc2F)c[nH]c2nncc1-2 | 1.16 ± 0.027 | 1.25 ± 0.066 | 1.37 ± 0.036
23 | Cn1cnc2c(F)c(Nc3ccc(Br)cc3F)c(C(=O)NOCCO)cc21 | 1.13 ± 0.046 | 1.26 ± 0.038 | 1.29 ± 0.028
24 | CNC(=O)c1cc(COc2nnc(Nc3ccc(Cl)cc3)c3ccoc23)ccn1 [Telatinib] | 1.23 ± 0.036 | 1.33 ± 0.051 | 1.38 ± 0.11
25 | O=S(=O)(c1cccc2cnccc12)N1CCCNCC1 [Fasudil (HA-1077) HCl] | 1.03 ± 0.023 | 1.12 ± 0.041 | 1.31 ± 0.029
26 | O=C(NOCC1CC1)c1ccc(F)c(F)c1Nc1ccc(I)cc1Cl | 1.57 ± 0.11 | 1.59 ± 0.071 | 1.9 ± 0.1
27 | CS(=O)(=O)N1CCN(Cc2cc3nc(-c4cccc5[nH]ncc45)nc(N4CCOCC4)c3s2)CC1 | 1.28 ± 0.025 | 1.42 ± 0.027 | 1.6 ± 0.041
28 | C[C@@H]1COC(Nc2ccc3ncnc(Nc4ccc(OCc5nccs5)c(Cl)c4)c3c2)=N1 [Varlitinib] | 1.3 ± 0.019 | 1.39 ± 0.09 | 1.69 ± 0.08
29 | CN(C)c1ccc(-c2nc3ncc(Cl)c(N4CCN(CC(=O)Nc5nccs5)CC4)c3[nH]2)cc1 | 1.21 ± 0.037 | 1.278 ± 0.0079 | 1.35 ± 0.039
30 | Cc1cc(C(=O)NOCCO)c(Nc2ccc(I)cc2F)n(C)c1=O | 1.05 ± 0.042 | 1.25 ± 0.092 | 1.39 ± 0.073
